Each structure is given as a SMILES string. Compounds without any hit were thinned out: in the full panel of roughly 83,000, 20% have a hit.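 Treatment: one concentration, 48 hours, 96-well format. Scoring: percent growth, with anything below 10 considered active.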 A number with no mark means an inactive call. Activity calls are given as the source filed them.

Assay in all cases: NCI-60 one-dose screen, 48 h (100 = growth as untreated, 0 = no growth, -100 = all killed)
Holding throughout (settings): 10 µM unless noted

The subject of assay [1] is SR leukemia.
Assay [2] relates to RPMI-8226 leukemia.
Assay [3] concerns OVCAR-8 ovarian.
The test system of assay [4] is OVCAR-5 ovarian.
Assay [5] deals with OVCAR-4 ovarian.
The test system of assay [6] is SK-OV-3 ovarian.
Assay [7] has as its system IGROV1 ovarian.
In assay [8] the test system is OVCAR-3 ovarian.
For assay [9], the system named is HS 578T breast.
For assay [10], the system named is NCI/ADR-RES ovarian.
Assay [11] deals with T-47D breast.
The test system of assay [12] is BT-549 breast.
For assay [13], the system named is MDA-MB-435 melanoma.
The subject of assay [14] is SW-620 colon.
In assay [15] the test system is MCF7 breast.
Assay [16] has as its system HCT-116 colon.
For assay [17], the system named is HCC-2998 colon.
The test system of assay [18] is KM12 colon.

As to `O=C1CS/C(=N\Nc2cc(=O)[nH]c3ccccc23)N1c1ccccc1`, the growth is 77.9% in [1]; 88.4% in assay [2]; 94% in [3]; 95.6% in assay [4]; 97% in [5]; 107% in assay [6]. In addition, the growth was 89.1% in assay [7]; 99.8% in [8]; 97.1% in [9]; 91.3% in assay [10]; 89.6% in assay [11]; 95.3% in [12]. Also, the growth in [13] is 82.9%; in assay [14] it was 92.9%; in [15], 92%; in [16] it was 89.7%; in [17], 96%; in assay [18], 98.8%.

For the compound `O=C1C2(c3ccccc3)C(c3ccccc3)=C(c3ccccc3)C1(c1ccccc1)C1CC=CC12` (centres undefined), the growth was 101% in assay [1]; 50.2% in assay [2]; 87.5% in [3]; 97.9% in assay [4]; 69.5% in assay [5]; 96.3% in assay [6]. Moreover, the growth in assay [7] is 86.9%; in assay [8], 89.5%; in assay [9] it was 106%; in [10], 90.3%; in assay [11], 68.3%; in assay [12], 99.4%. In addition, the growth in [13] is 92.9%; in assay [14] it was 93.8%; in assay [15] it was 82.8%; in assay [16], 76%; in assay [17], 87.7%; in [18] it was 80%.

As to `C=CCn1c2ccccc2c2c3c(c4c5ccccc5n(CC=C)c4c21)C(=O)N(O)C3=O`, the growth is 7.52% (active) in assay [1]; 24.4% in assay [2]; 22.9% in [3]; 86.4% in [4]; 45.8% in [5]; 33.9% in assay [6]. The growth in [7] was -15.6% (active); in assay [8] it was 33.2%; in assay [9] it was 77.2%; in [10] it was 2.91% (active); in assay [11], 13%; in assay [12], 45%. The growth is 42.7% in assay [13]; 54.9% in assay [14]; 13% in [15]; 22.3% in assay [16]; 36.5% in assay [17]; 26.4% in assay [18].

For the compound `CC(C)c1ccc2occ(C=C3C(=O)NC(=O)NC3=O)c(=O)c2c1`, the growth in assay [1] was 73.1%; in assay [2] it was 74.8%; in assay [3], 80.1%; in assay [4], 123%; in [5] it was 89.1%; in [6], 109%. In addition, the growth in [7] was 120%; in assay [8], 95.6%; in assay [9], 111%; in [10], 90.1%; in assay [11], 83.5%; in assay [12], 92.4%. For the same compound, the growth in [13] is 105%; in assay [14], 91.6%; in assay [15], 80.8%; in assay [16] it was 76.5%; in assay [17], 93.7%; in assay [18], 117%.

`Brc1ccc(-c2[nH]ncc2-c2c[nH]c3ccccc23)cc1`: the growth in [1] was 100%; in assay [2] it was 81.8%; in assay [3], 96.4%; in assay [4], 97.7%; in assay [5], 86.3%; in assay [6] it was 103%. In addition, the growth in assay [7] is 91.1%; in assay [8] it was 97.3%; in assay [9], 88.3%; in assay [10], 101%; in [11], 88.2%; in assay [12] it was 80.1%. Besides, the growth is 92.7% in assay [13]; 96.2% in assay [14]; 66.8% in assay [15]; 98.4% in [16]; 112% in [17]; 94.3% in assay [18].

`COc1cc(/C=C/C(=O)/C=C/c2cc(OC)c3c(c2)OCO3)cc2c1OCO2`: the growth was 33.6% in assay [1]; -10.5% (active) in assay [2]; 95.4% in [3]; 107% in [4]; 104% in [5]; 86.6% in assay [6]. Besides, the growth is 90.3% in [7]; 34.6% in assay [8]; 103% in assay [9]; 91.2% in assay [10]; 88.6% in [11]; 84.3% in [12]. Further, the growth in assay [13] was -21.2% (active); in [14] it was 11.5%; in assay [15] it was 19.8%; in assay [16] it was -93.9% (active); in [17], 14.6%; in assay [18], -17.1% (active).

As for `CC(C)(C)c1[nH]nc2c1C(c1cc3ccccc3[nH]c1=O)Nc1cc(C(=O)Nc3ccc(Cl)cc3)ccc1N2` (centres undefined), the growth in assay [1] was 65.4%; in assay [2], 42.5%; in assay [3], 75.3%; in assay [4], 114%; in [5] it was 32.5%; in assay [6], 90.6%. Also, the growth was 59.6% in assay [7]; 58.4% in assay [8]; 52.6% in assay [9]; 95.3% in assay [10]; 40% in assay [11]; 63.9% in [12]. Further, the growth in [13] was 35.4%; in assay [14], 66.3%; in assay [15], 27.8%; in [16] it was 45.6%; in assay [17], 86.3%; in assay [18] it was 50.2%.

Regarding `CCOC(=O)NNC(=S)Nc1ccccc1`, the growth in assay [1] is 110%; in assay [2], 105%; in assay [3], 102%; in assay [4], 116%; in assay [5] it was 100%; in assay [6], 111%. Also, the growth in [7] was 107%; in [8], 116%; in assay [9] it was 103%; in assay [10] it was 106%; in [11], 113%; in [12], 103%. Also, the growth in assay [13] was 94.9%; in assay [14], 110%; in assay [15], 100%; in [16], 104%; in assay [17], 117%; in assay [18], 106%.

(Values after PubChem BioAssay (NCI).)
